Unmarked numbers belong to inactive results. Records with an inconclusive call do not appear. Activity calls are given as the source filed them. Unless noted, calls come from the whole dose curve; as a rule, active = well fitted curve in the direction sought with a large enough effect; inconclusive = small, poorly fitted or top-dose-only effect, or another doubt; inactive = no such curve, though single readings can be large; an effect the other way counts as inactive or inconclusive.

This note sets out measurements from PubChem BioAssay (NCATS).

Assay [1] addresses Galactokinase (Homo sapiens) (UniProt P51570). In words: qHTS Validation Assay for Inhibitors of Human Galactokinase (GALK) (AID 493189). A digest of the protocol:
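Compounds were pin-transferred into ATP buffer, then GALK-galactose mix was added (final 5 nM enzyme, 100 uM galactose, 35 uM ATP). After 1 h at room temperature, remaining ATP was measured luminescently.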

Assay [2] is described as follows: Validation screen for small molecules that induce DNA re-replication in SW480 colon adenocarcinoma cells (AID 504364). In a few lines:
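Cells are treated 48 hr with test compound, stained 40 min with Hoechst at 37 C, and scanned for nuclear fluorescence; compounds inducing re-replication increase nuclei with elevated intensity.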

For assay [3], the target named is Peptidyl-prolyl cis-trans isomerase NIMA-interacting 1 (Homo sapiens) (UniProt Q13526). In words: qHTS Validation Assay to Find Inhibitors of Pin1 (AID 504536; active = well fitted inhibition curve with a large enough effect in the polarisation, with a control signal flat, not every such curve was filed as active; the % refers to the polarisation). In a few lines: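 Fluorescence polarization competition: compounds (titration) displace HiFluor-488-labeled Pin1-1b peptide from Pin1 (0.3 uM final) in pH 7.5 HEPES buffer with DTT, 10 min at room temperature; %Activity normalized to no-enzyme wells, curves fitted.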
Peptidyl-prolyl cis-trans isomerase NIMA-interacting 1 (Homo sapiens), sequence (Q13526 whole entry, looked up): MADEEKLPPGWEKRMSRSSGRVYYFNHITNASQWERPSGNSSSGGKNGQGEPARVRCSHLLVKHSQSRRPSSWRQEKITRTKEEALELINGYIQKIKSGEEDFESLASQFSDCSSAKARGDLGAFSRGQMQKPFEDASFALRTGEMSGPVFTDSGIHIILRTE

The target of assay [4] is Phosphoglycerate kinase, glycosomal (Trypanosoma brucei brucei) (UniProt P07378). Nature of the assay: qHTS Validation Assay to Find Inhibitors of Phosphoglycerate Kinase (AID 504547). A digest of the protocol: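 PGK activity was coupled to GAPDH (100nM final), which generates the unstable substrate 1,3-bisphosphoglycerate in-well. Reactions ran 60 minutes at room temperature in 100mM TEA pH 7.6, 5mM MgCl2, 0.01% Tween-20, then Kinase-Glo Plus luminescence was read.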
Phosphoglycerate kinase, glycosomal (Trypanosoma brucei brucei), sequence (P07378 whole entry, looked up): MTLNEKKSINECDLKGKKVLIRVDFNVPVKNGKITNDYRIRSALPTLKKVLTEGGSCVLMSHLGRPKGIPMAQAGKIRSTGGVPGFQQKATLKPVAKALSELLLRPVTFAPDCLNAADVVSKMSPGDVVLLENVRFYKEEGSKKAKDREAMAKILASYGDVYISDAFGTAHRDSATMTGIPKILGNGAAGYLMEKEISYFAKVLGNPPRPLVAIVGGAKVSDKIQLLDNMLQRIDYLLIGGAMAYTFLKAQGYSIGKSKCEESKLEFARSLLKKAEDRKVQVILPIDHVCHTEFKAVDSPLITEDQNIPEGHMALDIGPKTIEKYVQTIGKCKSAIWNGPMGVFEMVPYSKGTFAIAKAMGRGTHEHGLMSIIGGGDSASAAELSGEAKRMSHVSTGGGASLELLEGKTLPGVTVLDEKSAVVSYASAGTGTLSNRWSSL

Assay [5] addresses phosphoglycerate mutase (Leishmania major) (UniProt Q4Q090). In words: qHTS Validation Assay to Find Inhibitors of Phosphoglycerate Mutase (AID 504548). Note: series mostly up to about 58 µM. The settings on record: Potency: inhibition qHTS. In a few lines:
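Lm PGAM 1.25nM final; 100 mM TEA pH 7.6, 5 mM MgCl2, 0.01% Tween-20; 45 min RT; Kinase-GloPlus, 10 min; end-point luminescence. Enzyme-free wells as negative controls.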

Assay [6] in a line: Inducers of the Endoplasmic Reticulum Stress Response (ERSR) in human glioma: Validation (AID 504836). A digest of the protocol: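 Stably transfected U87-MG glioma cells carrying a GRP78-based luciferase sensor; 16 h compound incubation. Luminescence end-point read 10 min after Bright-Glo addition at room temperature.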
Assay [7] deals with Ubiquitin carboxyl-terminal hydrolase 1 (Homo sapiens) (UniProt O94782). Nature of the assay: Inhibitors of USP1/UAF1: Pilot qHTS (AID 504865). Note: nearly all actives have a fitted effect of over 35% in size. Note: potency is the fitted concentration of half-maximal effect. A digest of the protocol: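 Kinetic fluorescence assay: 1nM USP1/UAF1, 15 min compound preincubation, then 150nM Ub-Rho; 480/540 nm.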
Ubiquitin carboxyl-terminal hydrolase 1 (Homo sapiens), sequence (O94782 whole entry, looked up): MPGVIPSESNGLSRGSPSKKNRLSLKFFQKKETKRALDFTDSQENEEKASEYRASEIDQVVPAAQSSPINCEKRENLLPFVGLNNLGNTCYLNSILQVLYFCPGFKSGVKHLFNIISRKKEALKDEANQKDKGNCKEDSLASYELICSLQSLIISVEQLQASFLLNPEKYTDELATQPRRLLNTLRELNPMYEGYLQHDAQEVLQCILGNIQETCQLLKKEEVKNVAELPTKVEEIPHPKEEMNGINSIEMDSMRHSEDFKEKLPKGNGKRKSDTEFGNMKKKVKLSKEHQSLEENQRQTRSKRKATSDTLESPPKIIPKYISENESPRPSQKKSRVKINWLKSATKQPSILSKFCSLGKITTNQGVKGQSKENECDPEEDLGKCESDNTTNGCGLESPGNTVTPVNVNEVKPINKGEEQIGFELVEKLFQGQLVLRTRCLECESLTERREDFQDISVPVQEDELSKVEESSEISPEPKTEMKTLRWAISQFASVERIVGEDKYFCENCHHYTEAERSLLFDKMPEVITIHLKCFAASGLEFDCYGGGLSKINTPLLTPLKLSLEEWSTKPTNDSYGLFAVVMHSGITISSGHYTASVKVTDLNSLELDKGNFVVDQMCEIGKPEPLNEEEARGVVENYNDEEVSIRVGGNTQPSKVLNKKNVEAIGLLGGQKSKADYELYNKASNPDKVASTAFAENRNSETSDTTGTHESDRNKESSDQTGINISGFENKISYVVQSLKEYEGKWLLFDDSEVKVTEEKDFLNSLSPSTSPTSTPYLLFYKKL
Assay [8] can be described thus: qHTS for Inhibitors of ATXN expression: Validation of Cytotoxic Assay (AID 588349).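 Note: cells exposed to compound for 72 hr.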 In a few lines:
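HEK293, compound dose series, 72 hr / 37 degrees C; viability via CellTiter Glo (intracellular ATP).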

Assay [9] is described as follows: qHTS for Inhibitors of ATXN expression: Validation (AID 588378). Note: series mostly up to about 57 µM; nearly all actives have a fitted effect of over 75% in size. In a few lines: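 Validation of ATXN2 expression inhibitors uses a cell-based luciferase fusion reporter in HEK293 cells, with 24 h compound exposure and paired viability (fluorescence) and reporter (luminescence) end-point reads.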
Assay [10] deals with DNA dC->dU-editing enzyme APOBEC-3G (Homo sapiens) (UniProt Q9HC16). In words: qHTS for inhibitors of Vif-A3G interactions: Validation (AID 588379). In a few lines:
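HeLa cells stably expressing Vif and A3G-eYFP, 700 cells/well, incubated overnight at 37 deg C, then exposed to compound overnight at 37 deg C. Inhibition of Vif-mediated degradation read as increased yellow fluorescence (Ex 488/Em 500-530) by laser-scanning cytometry.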

Galactokinase (Homo sapiens), sequence (P51570 whole entry, looked up): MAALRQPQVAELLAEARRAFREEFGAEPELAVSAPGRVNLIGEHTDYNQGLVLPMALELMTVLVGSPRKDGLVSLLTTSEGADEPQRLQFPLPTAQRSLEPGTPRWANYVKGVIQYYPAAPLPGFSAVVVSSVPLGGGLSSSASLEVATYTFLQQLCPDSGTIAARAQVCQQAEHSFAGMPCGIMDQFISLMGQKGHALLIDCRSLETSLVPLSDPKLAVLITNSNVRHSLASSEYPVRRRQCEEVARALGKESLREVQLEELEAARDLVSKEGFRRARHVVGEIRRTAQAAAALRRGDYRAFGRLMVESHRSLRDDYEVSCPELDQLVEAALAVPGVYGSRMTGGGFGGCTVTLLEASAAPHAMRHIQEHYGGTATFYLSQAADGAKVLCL
phosphoglycerate mutase (Leishmania major), sequence (Q4Q090 1-553): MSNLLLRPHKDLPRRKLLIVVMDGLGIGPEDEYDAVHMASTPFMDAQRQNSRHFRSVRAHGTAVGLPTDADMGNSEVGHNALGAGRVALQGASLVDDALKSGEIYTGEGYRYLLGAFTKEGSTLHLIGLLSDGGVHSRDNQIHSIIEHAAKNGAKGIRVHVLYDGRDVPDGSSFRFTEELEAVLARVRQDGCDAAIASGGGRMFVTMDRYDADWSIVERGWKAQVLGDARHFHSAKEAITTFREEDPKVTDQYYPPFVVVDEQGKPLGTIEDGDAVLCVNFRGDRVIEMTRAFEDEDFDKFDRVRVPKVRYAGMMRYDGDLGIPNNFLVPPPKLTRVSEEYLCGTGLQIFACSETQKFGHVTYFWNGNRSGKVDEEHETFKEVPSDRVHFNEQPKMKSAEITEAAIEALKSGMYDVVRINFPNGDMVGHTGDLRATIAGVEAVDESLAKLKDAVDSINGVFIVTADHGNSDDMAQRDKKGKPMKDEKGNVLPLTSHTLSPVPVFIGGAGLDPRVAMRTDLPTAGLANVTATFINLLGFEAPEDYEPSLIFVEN
DNA dC->dU-editing enzyme APOBEC-3G (Homo sapiens), sequence (Q9HC16 whole entry, looked up): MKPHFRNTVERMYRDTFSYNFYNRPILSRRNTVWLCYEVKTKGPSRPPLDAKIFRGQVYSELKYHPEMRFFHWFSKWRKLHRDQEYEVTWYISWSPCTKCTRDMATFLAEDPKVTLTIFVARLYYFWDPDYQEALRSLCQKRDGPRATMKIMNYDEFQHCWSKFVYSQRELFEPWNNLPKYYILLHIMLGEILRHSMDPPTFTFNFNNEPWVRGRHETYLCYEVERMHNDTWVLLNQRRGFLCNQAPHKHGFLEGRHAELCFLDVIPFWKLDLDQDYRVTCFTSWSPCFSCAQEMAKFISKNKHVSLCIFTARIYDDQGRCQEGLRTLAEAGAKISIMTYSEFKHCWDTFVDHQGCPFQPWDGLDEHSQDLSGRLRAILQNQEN

As to `NCC(CP(=O)(O)O)c1ccc(Cl)cc1` (configuration not stated), the call in assay [1] and in [6] was inactive. Also, the Potency result in [2], in assay [3], in assay [4], in assay [5], in [7] and in assay [8] was “inactive” in each case. The Potency result in assay [9] is “inactive”.

For the compound `CC12NC(Cc3ccccc31)c1ccccc12` (configuration not stated), the call in assay [1] and in [6] was inactive. In addition, the Potency entry in assay [2], in assay [3], in [4], in assay [5], in assay [7] and in assay [8] was “inactive” in each case. Further, the Potency entry in assay [9] is “inactive”.

For the compound `OC1CCCCC1N1CCC(c2ccccc2)CC1` (configuration not stated), the outcome in assay [1] and in assay [6] was inactive. For the same compound, the Potency entry in assay [2], in assay [3], in assay [4], in assay [5], in [7] and in [8] was “inactive” in each case. Further, the Potency result in assay [9] was “inactive”.

As to `CN1CCC(c2c[nH]c3ccc(O)cc23)CC1`, the compound was classed as inactive in assay [1], in assay [6] and in [10]. Besides, the Potency result in [2], in assay [3], in [4], in [5], in assay [7] and in [8] was “inactive” throughout. Further, in [9], the Potency entry is “inactive”.

Turning to `NC(CCCCCP(=O)(O)O)C(=O)O` (configuration not stated), the call in [1] and in assay [6] was inactive. Besides, the Potency entry in assay [2], in [3], in [4], in assay [5], in assay [7] and in assay [8] was “inactive” in each case. Besides, the Potency entry in assay [9] was “inactive”.

In the case of `Oc1ccc2c3c1O[C@H]1c4oc5ccccc5c4C[C@@]4(O)C(C2)N(CC2CC2)CCC314` (some centres not stated), in assay [1], the call was inactive. In addition, the Potency result in [2], in assay [3], in assay [4] and in [5] was “inactive” each time.

In the case of `NC(=O)CI`, the compound was called inactive in assay [1] and in assay [6]. In addition, the Potency result in [2], in [3], in [4], in [5], in assay [7] and in [8] was “inactive” throughout. In addition, the Potency result in [9] is “inactive”.

Take `COc1ccc2[nH]cc(CCN)c2c1`: the compound was called inactive in assay [1] and in assay [6]. In addition, the Potency result in assay [2], in [3], in assay [4], in [5], in assay [7] and in assay [8] was “inactive” throughout. The Potency entry in assay [9] was “inactive”.

Consider `CC(C)CC(NP(=O)(O)O[C@@H]1O[C@@H](C)[C@H](O)[C@@H](O)[C@H]1O)C(=O)NC(Cc1c[nH]c2ccccc12)C(=O)O` (some centres not stated), for which, in [1], the outcome was inactive. Besides, the Potency result in [2] was “inactive”.

Consider `NC(C(=O)O)c1cc(=O)[nH]o1` (configuration not stated), for which the compound was classed as inactive in [1] and in [6]. The Potency result in assay [2], in assay [3], in [4], in assay [5], in assay [7] and in [8] was “inactive” throughout. In addition, the Potency entry in assay [9] is “inactive”.

For the compound `NC(Cc1ccc(N(CCCl)CCCl)cc1)C(=O)O` (configuration not stated), the call in assay [1] and in assay [6] was inactive. Moreover, the Potency entry in [2], in [3], in assay [4], in assay [5], in assay [7] and in assay [8] was “inactive” each time.

With `NNC(=O)c1ccc(O)cc1`, the call in [1] and in assay [6] was inactive. In addition, the Potency entry in assay [2], in assay [3], in assay [4], in assay [5], in [7] and in assay [8] was “inactive” each time. Moreover, in assay [9], the Potency result was “inactive”.

As for `Cc1o[nH]c(=O)c1CC(N)C(=O)O` (configuration not stated), the compound was classed as inactive in assay [1] and in assay [6]. The Potency entry in assay [2], in assay [3], in assay [4], in [5], in [7] and in assay [8] was “inactive” each time. The Potency entry in assay [9] was “inactive”.

With `NC(N)=Nc1ccc2[nH]c3c(c2c1)C[C@@]1(O)[C@H]2Cc4ccc(O)c5c4[C@@]1(CCN2CC1CC1)[C@H]3O5`, the call in assay [1] and in assay [6] was inactive. Besides, the Potency result in [2], in [3], in assay [4] and in assay [5] was “inactive” throughout. Moreover, the Potency in assay [7] was 79.4 µM (active).

`O=[N+]([O-])c1ccc2nc(N3CCNCC3)ccc2c1`: the result in assay [1] and in assay [6] was inactive. Further, the Potency result in assay [2], in assay [3], in [4], in assay [5] and in assay [7] was “inactive” each time.

Turning to `CN(C(=O)Cc1ccc(Cl)c(Cl)c1)C(CN1CCCC1)c1cccc(OCC(=O)O)c1` (configuration not stated), the outcome in [1] and in assay [6] was inactive. The Potency result in assay [2], in assay [3], in assay [4], in assay [5], in assay [7] and in assay [8] was “inactive” throughout. In addition, the Potency result in assay [9] is “inactive”.

`C[N+]1(C)CCOC(O)(c2ccc(-c3ccc(C4(O)C[N+](C)(C)CCO4)cc3)cc2)C1` (configuration not stated): the compound was classed as inactive in assay [1] and in [6]. Besides, the Potency entry in assay [2], in assay [3], in assay [4], in assay [5], in [7] and in [8] was “inactive” throughout. Also, the Potency result in [9] was “inactive”.

Take `Clc1cc(I)cc(Cl)c1NC1=NCCN1`: the outcome in assay [1] and in [6] was inactive. Also, the Potency result in [2], in assay [3], in assay [4], in assay [5], in [7] and in [8] was “inactive” in each case. For the same compound, the Potency result in [9] is “inactive”.

Consider `c1ccc2cc(CC3=NCCN3)ccc2c1`, for which the result in assay [1] and in assay [6] was inactive. The Potency result in assay [2], in assay [3], in [4], in [5], in assay [7] and in [8] was “inactive” each time. For the same compound, the Potency result in [9] was “inactive”.

In the case of `CCCN(CCC)[C@H]1CCc2c(F)ccc(O)c2C1`, the result in assay [1] and in assay [6] was inactive. Moreover, the Potency result in [2], in [3], in assay [4], in assay [5], in assay [7] and in assay [8] was “inactive” each time. In [9], the Potency entry was “inactive”.

With `CP(=O)(O)C1=CCNCC1`, the outcome in assay [1] and in assay [6] was inactive. The Potency entry in assay [2], in assay [3], in assay [4], in assay [5], in assay [7] and in assay [8] was “inactive” each time. Besides, the Potency result in [9] is “inactive”.

`N[C@@]1(C(=O)O)CC[C@@H](C(=O)O)C1`: the compound was called inactive in assay [1] and in assay [6]. Besides, the Potency result in assay [2], in [3], in assay [4], in assay [5], in assay [7] and in [8] was “inactive” in each case. Moreover, the Potency result in assay [9] is “inactive”.

Consider `CCCN(CCC)C1Cc2cc(OC)c(OC)cc2C1`, for which the outcome in assay [1], in [6] and in assay [10] was inactive. For the same compound, the Potency entry in [2], in assay [3], in assay [4], in assay [5], in assay [7] and in assay [8] was “inactive” each time. Moreover, the Potency entry in assay [9] was “inactive”.

As for `C[C@H](Cc1ccc2c(c1)OC(C(=O)O)(C(=O)O)O2)NC[C@H](O)c1cccc(Cl)c1`, the outcome in assay [1] and in assay [6] was inactive. Also, the Potency result in assay [2], in [3], in assay [4], in [5], in assay [7] and in assay [8] was “inactive” in each case. Besides, the Potency entry in assay [9] is “inactive”.
